In PubChem BioAssay (NCATS) one finds Potency and activity change, negative = cytotoxicity data, which are given here for nine compounds.

The assay is described as follows: P-glycoprotein substrates identified in KB-8-5-11 adenocarcinoma cell line, qHTS therapeutic library screen (AID 1346987). Further: nearly all actives have a fitted effect of over 65% in size. On activity change, negative = cytotoxicity: series mostly up to about 44 µM. Put shortly:
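In this qHTS, P-gp-rich KB-8-5-11 cells received library compounds across a concentration range. Viability was quantified by luminescence after 72 h at 37 degree C.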

Each structure is given as a SMILES string. Results filed as inconclusive are left out. Where a call stands in place of a potency, no number is given. A number with no mark means an inactive call. Calls of active or inactive are those of the source. The call rests on the fitted dose curve; in most records, active means well fitted inhibition curve with a large enough effect; inconclusive means small, poorly fitted or top-dose-only effect; inactive means flat fitted curve, though single readings scatter.
Potency means the concentration at half of the fitted maximal effect.

With `C[C@H]1C[C@H]2[C@@H]3CCC4=CC(=O)C=C[C@]4(C)[C@@]3(F)[C@@H](O)C[C@]2(C)[C@@]1(O)C(=O)CCl`, the Potency result is “inactive”. Still for that read-out and setting: the result for `CCC(=O)OCC(=O)[C@@]1(OC(=O)CC)[C@H](C)C[C@H]2[C@@H]3CCC4=CC(=O)C=C[C@]4(C)[C@@]3(F)[C@@H](O)C[C@@]21C` reads “inactive”. As for `C=CC(C)(O)CC/C=C(\C)C(=O)OC1C(O)C(CO)OC(OC(=O)C23CCC(C)(C)CC2C2=CCC4C5(C)CCC(OC6OC(COC7OCC(OC(C)=O)C(O)C7OC7OC(COC(C)=O)C(O)C(O)C7OC(C)=O)C(O)C(O)C6OC6OCC(O)C(O)C6O)C(C)(C)C5CCC4(C)C2(C)C(O)C3O)C1OC1OCC(OC2OCC(O)C(OC3OCC(O)C(O)C3O)C2O)C(O)C1O` (centres undefined), the activity change, negative = cytotoxicity is -2.64% [at 5.11 µM]. `O=C(Nc1ccc(/C=C/c2ccc(NC(=O)c3cc(S(=O)(=O)O)c4cccnc4c3O)cc2S(=O)(=O)O)c(S(=O)(=O)O)c1)c1cc(S(=O)(=O)O)c2cccnc2c1O`: the Potency entry is “inactive”. On to `CC(C)CCNc1ncccc1C(=O)N1CCN(Cc2ccccc2)CC1`, for which the Potency result is “inactive”. On to `CC(C)C[C@@H]1NC(=O)[C@@H](Cc2ccccc2)NC(=O)C(CCCCCC(=O)C2CO2)NC(=O)[C@@H]2CCCCN2C1=O` (some centres undefined), for which the Potency is 3.99 µM (active). With `C[C@H](Oc1cc(-n2cnc3ccc(CN4CCN(C)CC4)cc32)sc1C(N)=O)c1ccccc1C(F)(F)F`, the Potency was 4.61 µM (active). Same read-out and setting: under `COc1ccc(C#Cc2ccc(C(=O)N3CCC[C@@H](O)C3)c(F)c2)cc1` stands “inactive”; under `C=C1/C(=C/C=C2\CCC[C@@]3(C)C2CCC3[C@H](C)/C=C/[C@@H](O)C2CC2)C[C@@H](O)C[C@@H]1O` (some centres undefined), “inactive”.
